Laboratory results from PubChem BioAssay AID493034 (The Scripps Research Institute Molecular Screening Center, 2011).
The campaign covered roughly 2,400 compounds. About 2,200 (92%) were called active. The set was probably picked from earlier hits. This is one part of the list. Unmarked numbers belong to inactive results.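 Rule for the calls: active = mean inhibition over triplicate runs exceeds the cutoff derived for the earlier primary screen (cut at about 25% in these data); inactive = the rest.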

Target: Platelet-activating factor acetylhydrolase IB subunit alpha2 (Homo sapiens) (UniProt P68402)
Sequence (P68402 whole entry, looked up): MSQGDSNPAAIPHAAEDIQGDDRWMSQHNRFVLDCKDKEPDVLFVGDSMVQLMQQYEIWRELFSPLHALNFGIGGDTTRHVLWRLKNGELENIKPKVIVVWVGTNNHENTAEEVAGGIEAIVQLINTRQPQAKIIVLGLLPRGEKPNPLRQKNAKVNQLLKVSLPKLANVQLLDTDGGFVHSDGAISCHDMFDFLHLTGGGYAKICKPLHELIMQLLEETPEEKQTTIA
Test: inhibition of human PAFAH1B2 catalytic subunit – biochemical, fluorescence polarization, FP-rhodamine probe, triplicate, confirmation (AID 493034);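 note: 0% = enzyme with DMSO and 100% = wells lacking PAFAH1B2 protein; inhibitors lower polarization by leaving the probe unbound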
Settings: recombinant PAFAH1B2, FP-rhodamine probe fluorescence polarization; at 3.39 µM; hits give high values

SMILES	inhibition
O=P(O)(Oc1ccccc1)OC(c1ccccc1)C(F)(F)C(F)(F)F (configuration not stated)	85.5% (active)
CNC(=O)Oc1ccc(C(=O)N2c3ccccc3NC(=O)C2C)cc1 (configuration not stated)	43.6% (active)
Cc1ccc(OCCOc2cccc(C=C3C(=O)NC(=O)NC3=O)c2)cc1	36.7% (active)
Cc1ccc(Sc2ccc(C=C3C(=O)N(C)C(=O)N(C)C3=O)o2)cc1	62.6% (active)
Cc1ccc(S(=O)(=O)NP(=O)(Oc2ccccc2)Oc2ccccc2)cc1	51.9% (active)
O=C(Cc1ccc(N(CCCl)CCCl)cc1)NC(Cc1ccc(Cl)cc1)C(=O)O (configuration not stated)	63% (active)
O=C(O)c1c[nH]c2ccc(S(=O)(=O)N(CCCl)CCCl)cc12	26% (active)
O=c1[nH]c(=S)n(Cc2ccc(F)cc2)c(O)c1/C=N/N1CCCCCC1	27.4% (active)
COC(=O)C1=C(c2ccc(C(C)=O)cc2)C[C@@H]2CC[C@H]1N2C(=O)NCc1ccc(C(F)(F)F)cc1	28% (active)
O=C1CC(=O)N(Cc2ccccc2)C(=S)N1	15.9%
Cn1c(O)c(/C=C2\N=c3ccccc3=C2CCNC(=S)NC2CC2)c(=O)n(C)c1=O	84.3% (active)
O=C(Cc1ccccc1)NC(Cc1ccc(Cl)cc1)C(=O)O (configuration not stated)	28.4% (active)
Cc1ccc(-c2nc3ccc(Cl)cc3n2OC(=O)N(C)C)cc1	59% (active)
O=c1[nH]c(=S)n(CCC2=CCCCC2)c(O)c1/C=N/Nc1ccccc1	29.8% (active)
O=C(O)C1(c2ccc(Cl)cc2)CCC1	37% (active)
O=C(N/N=C/c1c(O)n(Cc2ccc(F)cc2)c(=S)[nH]c1=O)c1ccncc1	40.2% (active)
Cc1ccc2c(c1)=NC(=O)/C(=C/c1c(O)[nH]c(=O)[nH]c1=O)C=2	21.7%
O=P(NS(=O)(=O)c1ccc(Br)cc1)(Oc1ccccc1)Oc1ccccc1	78.1% (active)
O=c1[nH]c(=S)n(Cc2ccc(F)cc2)c(O)c1/C=N/N1CCCCC1	38.2% (active)

SMILES	inhibition
C=C[C@@H]1C[C@@]1(C)[C@@H](NP(=O)(c1ccccc1)c1ccccc1)c1ccccc1	29.2% (active)
CNC(=O)O/N=C(\N)Cc1csc2ccc(Cl)cc12	54.9% (active)
O=c1[nH]c(=S)n(Cc2ccc(F)cc2)c(O)c1C=NCC1CCCO1 (configuration not stated)	27.5% (active)
NP(=O)(OCCCc1ccccc1)Oc1ccc(Cl)cc1 (configuration not stated)	88.8% (active)
O=C(N/N=C/c1c(O)n(Cc2ccc(F)cc2)c(=O)[nH]c1=O)c1ccccc1	23.9%
Nc1ccc(C2(c3ccc(N)cc3)CCCCC2)cc1	45.2% (active)
Nc1ccc2cc(Br)ccc2c1	70.6% (active)
O=C1NC(=O)C(=Cc2ccc(-c3ccc(F)cc3O)o2)C(=O)N1	20.5%
NP(=O)(OCCCc1ccccc1)Oc1ccccc1 (configuration not stated)	51.6% (active)
O=C(OCCN1CCOCC1)C1(c2ccccc2)CCCC1	32.4% (active)
O=S(=O)(c1ccc(Cl)cc1)c1ccc(Cl)cc1	42.9% (active)
O=C(O)CCn1cc(C=C2C(=O)NC(=O)NC2=O)c(-c2ccc(Br)cc2)n1	36.4% (active)
COC(=O)C1=C(c2ccc(C(C)=O)cc2)C[C@@H]2CC[C@H]1N2C(=O)NCc1ccc(F)cc1	23.9%
CC1CC(OP(O)(=S)c2ccc(N(C)C)cc2NC(=O)c2cccs2)CC(C)(C)C1 (configuration not stated)	17.3%
O=P(NS(=O)(=O)c1ccc(Cl)cc1)(Oc1ccccc1)Oc1ccccc1	81.3% (active)
O=C1CN=C(c2ccccc2)c2ccccc2N1Cc1ccc(C(F)(F)F)cc1	57.8% (active)
BrCC(Br)C1CCC(Br)C(Br)C1 (configuration not stated)	56.7% (active)
FC(F)(F)c1cccc(-n2nnnc2C2(N3CCOCC3)CCCCC2)c1	23.3%
